Assay results reported in PubChem BioAssay (NCI).
Compounds without any hit were thinned out: in the full panel of roughly 83,000, 20% have a hit.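 Activity criterion: percent growth below 10, measured after cells in 96-well plates were exposed to a single compound concentration for 48 hours.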 Activity calls are given as the source filed them.

Tests used:
Assay in all cases: NCI-60 one-dose screen, 48 h (100 = growth as untreated, 0 = no growth, -100 = all killed)
Conditions in all cases: 10 µM unless noted
HCT-15 colon = system: HCT-15 colon
HT29 colon = system: HT29 colon
SNB-75 CNS = system: SNB-75 CNS
U251 CNS = system: U251 CNS
PC-3 prostate = system: PC-3 prostate
SK-MEL-5 melanoma = system: SK-MEL-5 melanoma
UACC-62 melanoma = system: UACC-62 melanoma
LOX IMVI melanoma = system: LOX IMVI melanoma
SK-MEL-28 melanoma = system: SK-MEL-28 melanoma
SK-MEL-2 melanoma = system: SK-MEL-2 melanoma
EKVX NSCLC = system: EKVX NSCLC
SN12C renal = system: SN12C renal
UO-31 renal = system: UO-31 renal
TK-10 renal = system: TK-10 renal
ACHN renal = system: ACHN renal
CAKI-1 renal = system: CAKI-1 renal
A498 renal = system: A498 renal
MOLT-4 leukemia = system: MOLT-4 leukemia
CCRF-CEM leukemia = system: CCRF-CEM leukemia

Measured: growth

O=S(=O)(Nc1ccc2ccccc2c1)N1CCCCC1
inactive: HCT-15 colon 40.6% | HT29 colon 40.9% | SNB-75 CNS 52% | U251 CNS 57.2% | PC-3 prostate 61% | SK-MEL-5 melanoma 59.8% | UACC-62 melanoma 56% | LOX IMVI melanoma 51.8% | SK-MEL-28 melanoma 73.6% | EKVX NSCLC 81% | SN12C renal 81.9% | UO-31 renal 25% | TK-10 renal 86.8% | ACHN renal 63.7% | CAKI-1 renal 44% | A498 renal 27% | MOLT-4 leukemia 64.5%
active: SK-MEL-2 melanoma 8.41%

NNc1ccc(S(N)(=O)=O)cc1
inactive: HCT-15 colon 110% | SNB-75 CNS 89.9% | PC-3 prostate 90.2% | SK-MEL-5 melanoma 100% | LOX IMVI melanoma 86.4% | SK-MEL-28 melanoma 108% | EKVX NSCLC 103% | UO-31 renal 91.6% | ACHN renal 105% | CAKI-1 renal 97.8% | MOLT-4 leukemia 102%
active: CCRF-CEM leukemia 9.37%

COc1ccccc1/C=C/C(=O)CCC(=O)O
inactive: HCT-15 colon 113% | HT29 colon 107% | SNB-75 CNS 98.5% | U251 CNS 107% | PC-3 prostate 94.5% | SK-MEL-5 melanoma 109% | UACC-62 melanoma 108% | LOX IMVI melanoma 99.8% | SK-MEL-28 melanoma 110% | SK-MEL-2 melanoma 102% | EKVX NSCLC 105% | SN12C renal 100% | UO-31 renal 85.2% | TK-10 renal 110% | ACHN renal 101% | CAKI-1 renal 99% | A498 renal 130% | CCRF-CEM leukemia 96.3% | MOLT-4 leukemia 100%

CCN1C(=O)N(CC)C2C1NN=c1s/c(=C\c3ccc(Br)cc3)c(=O)n12 (stereo unspecified)
inactive: HCT-15 colon 11.4% | SNB-75 CNS 26.2% | U251 CNS 16.5% | PC-3 prostate 18.6% | UACC-62 melanoma 39.9% | LOX IMVI melanoma 25.1% | SK-MEL-28 melanoma 59.9% | SK-MEL-2 melanoma 24.8% | EKVX NSCLC 38.2% | SN12C renal 33.9% | UO-31 renal 35.4% | TK-10 renal 52.7% | ACHN renal 29.2% | CAKI-1 renal 23.8% | A498 renal 12.6% | CCRF-CEM leukemia 11.4% | MOLT-4 leukemia 12.6%
active: HT29 colon 5.08% | SK-MEL-5 melanoma -4.8%

O=C1C(Cl)=C(Nc2cccc3ccccc23)C(=O)c2ccccc21
inactive: HCT-15 colon 70% | HT29 colon 90.3% | SNB-75 CNS 81.6% | U251 CNS 75.6% | PC-3 prostate 43% | SK-MEL-5 melanoma 60.9% | UACC-62 melanoma 55.1% | LOX IMVI melanoma 32.7% | SK-MEL-28 melanoma 91.4% | SK-MEL-2 melanoma 79.1% | EKVX NSCLC 74.4% | SN12C renal 80.1% | UO-31 renal 58.5% | TK-10 renal 95.4% | ACHN renal 68.2% | CAKI-1 renal 25.4% | A498 renal 77.5% | CCRF-CEM leukemia 65.4% | MOLT-4 leukemia 64.9%

O=C(Nc1cccc(Cl)c1)Nc1ccccc1Cl
inactive: HCT-15 colon 93.6% | HT29 colon 80.8% | SNB-75 CNS 89.4% | U251 CNS 87.3% | PC-3 prostate 57.1% | SK-MEL-5 melanoma 102% | UACC-62 melanoma 63.7% | LOX IMVI melanoma 89.1% | SK-MEL-28 melanoma 95.4% | SK-MEL-2 melanoma 98.5% | SN12C renal 81.5% | UO-31 renal 69.8% | TK-10 renal 88.5% | CAKI-1 renal 71.4% | A498 renal 63.4% | CCRF-CEM leukemia 84.7%

COc1cc(Nc2ncccc2/C=C/C(=O)c2cc(OC)c(OC)c(OC)c2)cc(OC)c1OC
inactive: HCT-15 colon 74.2% | HT29 colon 67.8% | SNB-75 CNS 67.9% | U251 CNS 50.8% | PC-3 prostate 74.1% | SK-MEL-5 melanoma 53.9% | UACC-62 melanoma 65.8% | LOX IMVI melanoma 17.1% | SK-MEL-28 melanoma 90.5% | SK-MEL-2 melanoma 78.3% | EKVX NSCLC 90.5% | SN12C renal 79.3% | TK-10 renal 121% | ACHN renal 76.1% | CAKI-1 renal 72% | A498 renal 84.9% | CCRF-CEM leukemia 40.8% | MOLT-4 leukemia 70.9%
